Inconclusive results are not listed. Unmarked numbers belong to inactive results. Active and inactive are the calls of the source. Calls come from the whole dose curve; as a rule, active = well fitted inhibition curve with a large enough effect; inconclusive = small, poorly fitted or top-dose-only effect; inactive = flat fitted curve, though single readings scatter. Where a SMILES comes first, the peptide text is derived from it. The star is where a group is joined. AMC = Cc1cc(=O)oc2cc(N*)ccc12; βNA = c1ccc2cc(N*)ccc2c1; Cbz = O=C(OCc1ccccc1)*
Target: Glutathione peroxidase 1 (Homo sapiens) (UniProt P07203)
Assay: Primary qHTS Assay for Inhibitors of Recombinant Selenoprotein Glutathione Peroxidase 1 (GPX1) (AID 1845191); note: nearly all actives have a fitted effect of over 65% in size
Conditions: recombinant GPX1, GR-coupled NADPH fluorescence, 15 min; series mostly up to 27.7 µM; activity, negative = inhibition: at the top concentration
From the text: Assay Provider: Elias S.J. Arner MD PhD.
Department of Medical Biochemistry and Biophysics
Karolinska Institutet, Solna, Stockholm, Sweden
Selenoprotein glutathione peroxidases (GPX), like the ubiquitously expressed GPX1 and the ferroptosis modulator GPX4, enact their antioxidant activities by reducing hydroperoxides using glutathione. […] GPX1 and GPX4 inhibitors have thus shown promise as anti-cancer agents. Existing inhibitors are often promiscuous, or modulate GPX activity only indirectly, so novel direct inhibitors identified through screening against GPX1 and GPX4 could be valuable. Here, we developed optimized glutathione reductase (GR)-coupled GPX assays for the biochemical high-throughput screen (HTS) of almost 12,000 compounds with known mechanisms of action. Initial hits were triaged using a GR counter-screen, assessed for isoform specificity using a separate GPX2 assay, and were assessed for general selenocysteine-targeting activity using a thioredoxin reductase (TXNRD1) assay. With this suite of assays, we identified novel GPX1/GPX2- and GPX4-specific inhibitors and can here present a validated pipeline for future discovery research for selenoprotein-targeting agents.
SEQUENCE No. (e.g., 1, 2, 3, etc.); […] (e.g., Cells, Incubation, Reagent, etc.); VALUE; DESCRIPTION.
1; Reagent 1; 3 uL; GPx1 enzyme or no enzyme control in 1536-well, black, solid Greiner assay plate.
2; Compound; 25 nL; Kalypsis pin tool (Wako USA) equipped with a 1536-well pin head.
3; Incubation; 30 min; room temperature.
4; Reagent 2; 1 uL; 10 nM GPX1, 1 mM GSH, 0.5 mM CHP, 0.5 mM NADPH, 100 nM GR, 0.01% BSA substrate
5; Detection; Fluorescence; ViewLux microplate reader, excitation 340 nm and emission 450 nm.
6; Incubation; 15 min; room temperature.
7; Detection; Fluorescence; ViewLux microplate reader, excitation 340 nm and emission 450 nm.
NOTES (numbers refer to Sequence numbers above)
1. 3 uL of 16.66 nM GPX1 and 0.016% BSA in assay buffer (50 mM Tris-HCl, 2 mM EDTA (pH 7.5), 150 mM NaCl) was added to columns 3-48 of 1536-well assay plates using a BioRAPTR Flying Reagent Dispenser (Let's Go Robotics (LGR), Carlsbad, CA). A no-enzyme control (0.01% BSA in TES assay buffer) was added to columns 1-2.
2. 25 nL of test compounds and DMSO controls were added to each well with a pin tool (Kalypsys).
3. The assay plates were incubated for 30 minutes at room temperature.
4. 1 uL of master mix (500 nM glutathione reductase (GR), 5 mM reduced glutathione (GSH), 2.5 mM NADPH in assay buffer) was added. 1 uL of cumene hydroperoxide (CHP) ([2.5 mM] in 50% EtOH) was then added within 5 minutes to initiate the reaction. Final concentrations were: 10 nM GPX1, 1 mM GSH, 0.5 mM CHP, 0.5 mM NADPH, 100 nM GR, 0.01% BSA.
5. Initial fluorescence readout (t=0) at 340/450 nm was measured using a ViewLux multimodal detector (PerkinElmer, Waltham, MA).
7. Endpoint fluorescence readout (t=15) at 340/450 nm was measured 15 min after room temperature incubation.
Potency is the fitted concentration of half-maximal effect.

Glutathione peroxidase 1 (Homo sapiens), sequence (P07203 whole entry, looked up): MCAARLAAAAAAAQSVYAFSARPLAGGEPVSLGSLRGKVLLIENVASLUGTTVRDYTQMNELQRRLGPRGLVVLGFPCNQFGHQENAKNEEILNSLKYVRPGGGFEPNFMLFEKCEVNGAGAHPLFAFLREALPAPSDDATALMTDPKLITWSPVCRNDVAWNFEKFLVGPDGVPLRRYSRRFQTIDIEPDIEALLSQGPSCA

Structure (SMILES) | activity, negative = inhibition | outcome | Potency
CC1=C[C@@H]2[C@H]3[C@@H]4O[C@@](C)(CC[C@H]4O)[C@H]3CC(=O)[C@]23C(=O)N[C@@H](CC(C)C)[C@@H]3[C@@H]1C | -13.2% |  | 
Nc1c(-c2ccccc2)nc(Cl)c2c(O)n[nH]c(=O)c12 |  | inactive [at 48.8 µM] | 
Cc1cc(C)c2nc(-c3ccccn3)cc(C(=O)Nc3ccc(S(=O)(=O)Nc4onc(C)c4C)cc3)c2c1 | -18.2% [at 48.8 µM] |  | 
C=C1CCC[C@]2(C)CC[C@@](O)(C(=C)C(=O)O)C[C@@H]12 | -14.6% [at 48.8 µM] |  | 
CC(=C\C(C)O)/C=C(\C)C(=O)CC1CC(CC(N)=O)CC(=O)O1 (stereo not given) |  | inactive | 
Cc1cc(OCCN2CCOCC2)nn1-c1ccc2ccccc2c1 | -2.15% [at 48.8 µM] |  | 
C[C@@H]1CC[C@]2(C(=O)O[C@@H]3O[C@H](CO[C@@H]4O[C@H](CO)[C@@H](O)[C@H](O)[C@H]4O)[C@@H](O)[C@H](O)[C@H]3O)CC[C@]3(C)C(=CCC4[C@@]5(C)CC[C@H](O)[C@](C)(C(=O)O)C5CC[C@]43C)[C@@H]2[C@]1(C)O (stereo not given in full) | -11.3% [at 15.3 µM] |  | 
COc1c(O[C@@H]2O[C@H](CO)[C@@H](O)[C@H](O)[C@H]2O)c(CCC(=O)O)cc2ccoc12 | -2.49% |  | 
CC1=CC2=C(C)C(=O)C(C)(O)C(O)C2CO1 (stereo not given) |  | inactive [at 48.8 µM] | 
CCOc1ccc(-c2nn3ncccc3c2-c2ccc(S(C)(=O)=O)cc2)cc1 |  | inactive [at 48.8 µM] | 
C[C@@H]1O[C@@H](OC[C@H]2O[C@@H](OCc3ccccc3)[C@H](O)[C@@H](O)[C@@H]2O)[C@H](O)[C@H](O)[C@H]1O | -8.3% |  | 
Cc1nnc(-c2sc(NC(=O)[C@H](C(C)C)n3c(=O)[nH]c4ccccc4c3=O)nc2C)o1 | -1.95% [at 48.8 µM] |  | 
CC1=C(C)C(=O)OC(C(C)C2C(O)CC3C4C5OC5C5(O)CC(OC6OC(CO)C(OC7OC(C)C(O)C(O)C7O)C(O)C6O)CC(O)C5(C)C4CCC32C)C1 (stereo not given) | -6.35% [at 15.3 µM] |  | 
COc1cncc(C#Cc2ccccn2)c1 | 4.6% [at 48.8 µM] |  | 
CC1C(=O)OCC2=CC[N+]3([O-])CCC(OC(=O)C(C)(O)C1(C)O)C23 (stereo not given) |  | inactive | 
CC(C)=CCC/C(C)=C/CO[C@@H]1O[C@H](CO[C@@H]2O[C@@H](CO)[C@H](O)[C@H]2O)[C@@H](O)[C@H](O)[C@H]1O |  | inactive | 
CC1(O)CCC2C(C3C1CCC3(C)O)C2(C)C (stereo not given) |  | inactive [at 48.8 µM] | 
C=C(C)[C@@H]1CC[C@]2(C)CC[C@]3(C)C(CCC4[C@@]5(C)CC[C@H](O)C(C)(C)C5CC[C@]43C)C12 (stereo not given in full) |  | inactive | 
CN1CCN(C(=O)c2cc3cc(Cl)ccc3[nH]2)CC1 | -8.19% [at 48.8 µM] |  | 
COC(=O)[C@]1(Cc2ccc(O)c(CC=C(C)C)c2)OC(=O)C(O)=C1c1ccc(O)cc1 |  | inactive | 

Structure (SMILES) | activity, negative = inhibition | outcome | Potency
CC1OC(OC2C(OC(=O)[C@]34CCC(C)(C)C[C@H]3C3=CCC5[C@@]6(C)CC[C@H](OC7OC(C(=O)O)C(O)C(O)C7O)C(C)(C)C6CC[C@@]5(C)[C@]3(C)CC4O)OC(CO)C2O)C(O)C(O)C1OC1OCC(O)C(O)C1O (stereo not given in full) | -14.3% [at 15.3 µM] |  | 
Cc1cc(=O)oc2cc(NC(=O)[C@H](CCC(=O)O)NC(=O)[C@H](CC(C)C)NC(=O)[C@H](CC(C)C)NC(=O)OCc3ccccc3)ccc12 (Cbz-Leu-Leu-Glu-{AMC}) |  |  | 22.7 µM (active)
O=C(O)CCc1ccc(NCc2cccc3c2CCCN3CCOc2ccccc2)cc1F | -22% [at 48.8 µM] |  | 
CC(C)CC(NC(=O)OCc1ccccc1)C(=O)NC(CC(C)C)C(=O)NC(CCC(=O)O)C(=O)Nc1ccc2ccccc2c1 (stereo not drawn) (Cbz-Leu-Leu-Glu-βNA; configuration not given here) | 3.6% [at 48.8 µM] |  | 
C=C1CCC2(OC1)OC1CC3C4CC=C5CC(O)CC(O[C@@H]6OC[C@H](OC(=O)C(O)C(C)CC)[C@H](O)[C@H]6O[C@@H]6O[C@@H](C)[C@H](O)[C@@H](O)[C@H]6O)C5(C)C4CCC3(C)C1C2C (stereo not given in full) | -16.3% [at 15.3 µM] |  | 
CC(CC12CCCN1C(=O)C1CCCN1C2=O)OC(N)=O (stereo not given) | -3.99% |  | 
N#CC1C(=O)N=C(c2cc(Cl)ccc2O)C=C1c1cc(OCc2ccccc2)cc(OCc2ccccc2)c1 (stereo not given) |  | inactive [at 48.8 µM] | 
NC(Cc1c[nH]c2ccc(O)cc12)C(=O)O (stereo not given) |  | inactive [at 48.8 µM] | 
O=C(NC1CCN(CC(F)(F)F)CC1)c1ccc(-c2cccc(F)c2)nc1 |  | inactive [at 48.8 µM] | 
OC[C@H]1O[C@@H](OC[C@H]2O[C@@H](OCc3ccccc3)[C@H](O)[C@@H](O)[C@@H]2O)[C@H](O)[C@@H](O)[C@@H]1O |  | inactive | 
C=C1CC[C@]2(C(=O)O[C@@H]3O[C@H](CO)[C@@H](O)[C@H](O)[C@H]3O)CC[C@]3(C)C(=CCC4[C@@]5(C)C[C@H](O)[C@@H](O[C@@H]6O[C@H](C(=O)O)[C@@H](O)[C@H](O)[C@H]6O)[C@](C)(C=O)C5CC[C@]43C)C2C1 (stereo not given in full) | 1.26% [at 15.3 µM] |  | 
COc1cc(O)c2c(c1)C1(OC2=O)C(C)=CC(=O)C1O (stereo not given) | 4.32% [at 48.8 µM] |  | 
CC1(C)CC[C@]2(C(=O)O[C@@H]3O[C@H](CO)[C@@H](O)[C@H](O)[C@H]3O)CC[C@]3(C)C(=CCC4[C@@]5(C)C[C@@H](O)[C@H](O)[C@@](C)(CO)C5[C@H](O)C[C@]43C)C2[C@@H]1O (stereo not given in full) | 4.75% [at 15.3 µM] |  | 
COc1cccc(CN(C(=O)CC(C)(C)C)C2CC(C(=O)N3CCNCC3)N(Cc3ccc4c(c3)OCO4)C2)c1 (stereo not given) |  | inactive [at 48.8 µM] | 
Cc1cc(-c2nncc3c(C(C)(C)C)c(OCc4ncnn4C)nn23)no1 |  | inactive [at 48.8 µM] | 
C/C=C1/CC2C(=O)Nc3cc(O)c(OC)cc3C(=O)N2C1 (stereo not given) |  | inactive | 
CC1(C)Oc2ncnc(N)c2N=C1c1ccc(C2CCC(CC(=O)O)CC2)cc1 (stereo not given) |  | inactive [at 48.8 µM] | 
C[C@@H]1O[C@@H](O[C@H]2[C@@H]3C=CO[C@@H](O[C@@H]4O[C@H](CO)[C@@H](O)[C@H](O)[C@H]4O)[C@@H]3[C@@]3(CO)O[C@@H]23)[C@H](O)[C@H](OC(=O)/C=C/c2ccc(O)cc2)[C@H]1OC(=O)/C=C/c1ccc(O)cc1 | -16.8% [at 15.3 µM] |  | 
C=C1CCC(OC(C)=O)C2(C)CC3OC(=O)C(C)=C3CC12 (stereo not given) | -14% [at 48.8 µM] |  | 
CC(C)=CC1C[C@](C)(O)[C@@H]2[C@H]3CCC4[C@@]5(C)CC[C@H](O[C@@H]6OC[C@H](O)[C@H](O[C@@H]7O[C@H](CO[C@@H]8O[C@H](CO)[C@@H](O)[C@H](O)[C@H]8O)[C@@H](O)[C@H](O)[C@H]7O)[C@H]6O[C@@H]6O[C@@H](C)[C@H](O)[C@@H](O)[C@H]6O)C(C)(C)[C@@H]5CC[C@@]4(C)[C@@]34CO[C@@]2(C4)O1 (stereo not given in full) | 1.83% [at 15.3 µM] |  | 

From PubChem BioAssay (NCATS)
